We go through 8 molecules from PubChem BioAssay (NCATS).

A short description of assay [1]: Cell Viability - HUV-EC-C (AID 542). Note: nearly all actives have a fitted effect of over 35% in size. Note: potency is the fitted concentration of half-maximal effect. In a few lines: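 HUV-EC-C normal human vascular endothelial cells, 1000 cells/well, pre-incubated 5 hr at 37 °C, then exposed to compounds for 40 hr at 37 °C in complete medium. Viability measured as intracellular ATP by CellTiter-Glo luminescence; AC50 from Hill fits.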
Assay [2] in a line: Cellular Toxicity (caspase-3) SHSY5Y (AID 657). Note: potency is the fitted concentration of half-maximal effect. In a few lines: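 SH-SY5Y human neuroblastoma cells, 1500/well, exposed to compound for 16 hours at 37 °C in complete medium. Caspase-3/7 activity read by Caspase-Glo luminescence after 1 hr at room temperature, normalized to DMSO and 10 uM staurosporine; AC50 from Hill fit.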
Assay [3] in a line: Cell Viability - LYMP2-001 (AID 921). Note: nearly all actives have a fitted effect of over 70% in size. Note: potency is the fitted concentration of half-maximal effect. In short, it runs like this:
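Human lymphoblastoid LYMP2-001 cells, 2500 per well, in complete medium, treated 24 h at 37 C. Viability from cellular ATP by CellTiter-Glo luminescence; AC50 from Hill-equation fits of qHTS concentration-response.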

Assay [4] can be described thus: Cell Viability - LYMP1-002 - Assay at 16 hr (AID 948). Note: potency is the fitted concentration of half-maximal effect. In a few lines: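 LYMP1-002 human lymphoblastoid cells, 2500/well, were treated with compounds for 16 hr at 37 C in complete medium. Viability was read as intracellular ATP by CellTiter-Glo luminescence, and AC50 was derived from a Hill fit to concentration-response data.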
Assay [5] can be described thus: MultiTox-Fluor Cytotoxicity Assay - LYMP1-003 - Dead Cells (AID 961). Note: nearly all actives have a fitted effect of over 70% in size. Note: potency is the fitted concentration of half-maximal effect. In a few lines: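 LYMP1-003 lymphoblastoid, 2500 cells/well, 5 hr settle then 16 hr cpd at 37 C; MultiTox-Fluor reagent 60 min RT; Ex/Em 485/520 dead-cell signal; norm. DMSO = 0%, 15 uM tetraoctylammonium bromide = 100%; Hill AC50.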
The nature of assay [6]: Cell Viability - LYMP1-003 - Assay at 40 hr (AID 964). Note: nearly all actives have a fitted effect of over 60% in size. Note: potency is the fitted concentration of half-maximal effect. In short, it runs like this: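 Human lymphoblastoid LYMP1-003 cells, 2500/well in complete medium, rested 5 hr at 37 C, then exposed to compounds for 40 hr at 37 C. Viability read as intracellular ATP by CellTiter-Glo luminescence; AC50 from Hill fits of concentration-response data.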
Assay [7] can be described thus: Cell Viability - LYMP2-005 (AID 967). Note: potency is the fitted concentration of half-maximal effect. In short, it runs like this: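 Human lymphoblastoid LYMP2-005 cells, 2,500 per well in complete medium, rested 5 h at 37C then compound-treated 24 h at 37C. Intracellular ATP read by CellTiter-Glo luminescence after 30 min at room temperature; AC50 from Hill-equation fits of concentration-response data.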
The nature of assay [8]: Cell Viability - LYMP2-009 (AID 968). Note: nearly all actives have a fitted effect of over 55% in size. Note: potency is the fitted concentration of half-maximal effect.
Assay [9] can be described thus: Cell Viability - LYMP2-011 (AID 969). Note: nearly all actives have a fitted effect of over 60% in size. Note: potency is the fitted concentration of half-maximal effect. In short, it runs like this: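 Human lymphoblastoid cells (2500/well) were plated in complete medium, preincubated 5 hr at 37 C, then exposed to compounds for 24 hr at 37 C. Intracellular ATP was read by CellTiter-Glo luminescence, and AC50 came from Hill-equation concentration-response fits.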
Assay [10] in a line: Cell Viability - LYMP2-017 (AID 972). Note: nearly all actives have a fitted effect of over 55% in size. Note: potency is the fitted concentration of half-maximal effect. In a few lines:
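Human lymphoblastoid cells (2500/well) were seeded in complete medium, held 5 hr at 37 C, then exposed to compounds for 24 hr at 37 C. Intracellular ATP was read by CellTiter-Glo luminescence after 30 min at room temperature, with AC50 values from Hill-equation fits.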

A short description of assay [11]: Cell Viability - LYMP2-021 (AID 974).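 Note: compound exposure lasts 24 hours at 37 °C; nearly all actives have a fitted effect of over 55% in size.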 Note: potency is the fitted concentration of half-maximal effect. In short, it runs like this: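 Human lymphoblastoid cells (2500/well) were preincubated 5 hr at 37 C, then exposed to compounds for 24 hr at 37 C in complete medium. Intracellular ATP was read by CellTiter-Glo luminescence; AC50 came from Hill-equation fits of concentration-response data.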
A short description of assay [12]: Cell Viability - LYMP2-023 (AID 975). Note: nearly all actives have a fitted effect of over 55% in size. Note: potency is the fitted concentration of half-maximal effect. In a few lines: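 Human lymphoblastoid cells (2500/well) were preincubated 5 hr at 37 C, then exposed to compounds for 24 hr at 37 C in complete medium. Cellular ATP was read by CellTiter-Glo luminescence, and AC50 came from Hill-equation fits.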
The nature of assay [13]: Cell Viability - LYMP2-025 (AID 976). Note: potency is the fitted concentration of half-maximal effect. In a few lines:
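Human lymphoblastoid LYMP2-025 cells (2500/well) were pre-incubated 5 hr at 37 C, then treated with compounds for 24 hr at 37 C in complete medium. Viability was read as intracellular ATP by CellTiter-Glo luminescence; AC50 from Hill fits.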

Assay [14] is described as follows: Cell Viability - LYMP2-007 (AID 979).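 Note: cells exposed to compound for 24 h before reading; nearly all actives have a fitted effect of over 60% in size.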 Note: potency is the fitted concentration of half-maximal effect. In short, it runs like this: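 Human lymphoblastoid cells (2500/well) were plated in complete medium, incubated 5 hr at 37 C, then exposed to compounds for 24 hr at 37 C. Intracellular ATP was read by CellTiter-Glo luminescence after 30 min at room temperature; AC50 from Hill fits.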
Assay [15] can be described thus: Cell Viability - LYMP2-012 (AID 982). Note: potency is the fitted concentration of half-maximal effect.
Assay [16] is described as follows: Cell Viability - LYMP1-002 - Assay at 24 hr (AID 993). Note: potency is the fitted concentration of half-maximal effect. In short, it runs like this:
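Human lymphoblastoid LYMP1-002 cells, 2500/well in complete medium, were treated with compounds for 24 h at 37 C; intracellular ATP was read by CellTiter-Glo luminescence. AC50 values came from Hill-equation fits of qHTS concentration-response data.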

Assay [17] can be described thus: Cell Viability - LYMP1-002 - Assay at 40 hr (AID 994). Note: nearly all actives have a fitted effect of over 60% in size. Note: potency is the fitted concentration of half-maximal effect. In a few lines: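 Human lymphoblastoid cells, 2500/well in complete medium, were preincubated 5 hr at 37 C, then exposed to compounds for 40 hr at 37 C. Intracellular ATP was read by CellTiter-Glo luminescence after 30 min at room temperature; AC50 from Hill-equation fits.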
The nature of assay [18]: qHTS assay for small molecule disruptors of the mitochondrial membrane potential - 5 hr assay (AID 651755; calls by dose curve; note: nearly all actives have a fitted effect of over 40% in size; note: potency is the fitted concentration of half-maximal effect). In a few lines: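 HepG2 cells, attached overnight at 37C, were exposed to compound or DMSO for 5 hr at 37C, 5% CO2. Mito-MPS dye was then added for 30 min, and fluorescence read at 490/535 nm (monomers) and 540/590 nm (aggregates).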
Background: In qHTS, concentration-response curves come from the screen itself.

A short description of assay [19]: qHTS assay for environmental chemicals that activate the Aryl hydrocarbon Receptor (AhR) signaling pathway (AID 651777). Note: % of control where 0% means no effect; nearly all actives have a fitted effect of over 15% in size. Conditions: 1A2-DRE human hepatoma cells, luciferase, 24 h; activation: active compounds read high. In a few lines: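 AhR activation is scored as a rise in luciferase from a stable DRE–CYP1A2 promoter construct in human hepatoma cells. Treatment lasts 24 hr at 37 C; detection uses One-Glo after 30 min at room temperature.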

A short description of assay [20]: qHTS assay for small molecule agonists of the antioxidant response element (ARE) signaling pathway measured by Nrf2-dependant transcriptional activity (AID 720636; active = well fitted curve in the direction sought with a large enough effect in the repeat runs; an effect the other way counts as inactive or inconclusive; note: potency is the fitted concentration of half-maximal effect;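 for activation: HepG2 cells with an ARE-driven luciferase reporter; % of control where 0% means no effect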). In short, it runs like this: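 First, ARE-luc HepG2 cells attached for 6 hr at 37 C in 1% dialyzed FBS medium. Next, compound or DMSO was added and incubated 16 hr. Finally, ONE-Glo reagent was added and luminescence measured after 30 min.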

Where “and” joins values, the source holds several entries; their conditions need not be identical. Identical values can stand only once. Values without a mark were called inactive. Inconclusive results are not listed. Calls of active or inactive are those of the source. Unless noted, calls come from the whole dose curve; as a rule, active = well fitted curve in the direction sought with a large enough effect; inconclusive = small, poorly fitted or top-dose-only effect, or another doubt; inactive = no such curve, though single readings can be large; an effect the other way counts as inactive or inconclusive.

Take `O=C(O)C1C(C(=O)O)C2(Cl)C(Cl)=C(Cl)C1(Cl)C2(Cl)Cl` (stereo not drawn): the Potency result in assay [1], in assay [2], in assay [3], in assay [4], in [5] and in [6] was “inactive” in each case. The Potency entry in assay [7], in assay [8], in assay [9], in [10], in assay [11] and in assay [12] was “inactive” in each case. Moreover, the Potency entry in assay [13], in assay [14], in assay [15], in assay [16], in assay [17] and in [18] was “inactive” each time. Further, in assay [20], the Potency result was “inactive”. In assay [19], the activation is 0.623%.
On to `N#CC(Cl)Cl`, for which the Potency entry in assay [1], in assay [2], in [4], in assay [5], in assay [6] and in assay [7] was “inactive” each time. Also, the Potency result in [16], in [17] and in assay [18] was “inactive” throughout. Also, the Potency was 10 µM (active) in [3]; 15.8 µM (active) in [8]; 20 µM (active) in assay [9]; 39.8 µM (active) in assay [10]; 25.1 µM (active) in assay [11]; 25.1 µM (active) in assay [12]. The Potency in assay [13] is 39.8 µM (active); in [14], 20 µM (active). Moreover, in assay [19], the activation is 1.8%.
Regarding `ClC1=C(Cl)C2(Cl)C3C(Cl)C(Cl)CC3C1(Cl)C2(Cl)Cl` (stereo not drawn), the Potency result in [3], in assay [7], in assay [8], in [9], in assay [11] and in assay [13] was “inactive” each time. The Potency result in [15], in assay [16], in assay [18] and in [20] was “inactive” in each case. For the same molecule, in [5], the Potency was 50.1 µM (active).
As for `Cc1ccc2ccccc2c1C`, the activation in [19] is 1.49%. The Potency entry in [20] was “inactive”.
As for `Clc1ccc(C(c2ccc(Cl)cc2)C(Cl)Cl)cc1`, the Potency result in assay [1], in [3], in assay [7], in assay [8], in assay [9] and in [10] was “inactive” throughout. For the same molecule, the Potency entry in assay [11], in assay [12], in assay [13], in assay [14], in assay [15] and in [20] was “inactive” in each case. For the same molecule, the Potency is 50.1 µM (active) in [2], 79.4 µM (active) in assay [6], 50.1 µM (active) in [17] and 66.8 µM (active) in assay [18]. Also, in [19], the activation is 0.923% and 0.102%.
As to `[CH3][Hg][Cl]`, the Potency in assay [1] was 15.8 µM (active); in [3], 1.58 µM (active); in assay [4], 39.8 µM (active); in assay [6], 50.1 µM (active); in assay [8], 5.01 µM (active); in [9], 3.98 µM (active). For the same molecule, the Potency is 3.16 µM (active) in assay [10]; 3.16 µM (active) in [11]; 5.01 µM (active) in assay [12]; 7.94 µM (active) in assay [13]; 3.98 µM (active) in assay [14]; 3.16 µM (active) in [15]. In addition, the Potency was 39.8 µM (active) in assay [16] and 66.8 µM (active) in assay [18].
`[Cd+2].[Cl-].[Cl-]`: the Potency entry in assay [1], in [2] and in assay [18] was “inactive” each time. Also, the values for the Potency in [6], in [14] and in assay [20] were 15.8 µM (active), 39.8 µM (active) and 0.841 µM (active), respectively. In assay [19], the activation is 0.0733%.
Regarding `O=[N+]([O-])C(Br)Br`, the Potency entry in assay [1], in [2], in assay [4], in assay [5], in assay [6] and in [16] was “inactive” each time. The Potency result in assay [17] and in assay [18] was “inactive” throughout. The Potency in [3] is 7.94 µM (active); in [7], 25.1 µM (active); in assay [8] it was 12.6 µM (active); in assay [9], 12.6 µM (active); in [10] it was 7.94 µM (active); in assay [11] it was 10 µM (active). The Potency was 12.6 µM (active) in assay [12], 20 µM (active) in [13], 10 µM (active) in [14] and 12.6 µM (active) in [15]. The activation in assay [19] is 1.61%.
